Bioassay records: PubChem, Broad Institute
Only a selection was taken, and hits are over-represented in it overall.
CD40 NFkB inh = inhibitors of CD40-induced NF-kB signaling, primary screen, BL2 cells, luciferase reporter, single point; 0.94% of 83,000 active; AID 1053188, 2014; inhibition, % at 10 µM; CD40L-induced, 4 h;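 active = mean inhibition of at least 50% with a set share of replicates also reaching that level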;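 note: 0% = neutral control wells and 100% = IKK inhibitor VII at 50 µM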
An asterisk follows results filed as active; [ ] = remark or other dose.

For CCN1[C@H](C(=O)NCc2ccc(F)cc2)[C@@H](CO)[C@@H]2Cn3c(ccc(-c4ccccc4OC)c3=O)[C@@H]21 the results were CD40 NFkB inh 9[25 µM].
Screening Cc1ccccc1-c1ccc(C2[C@@H]3CN(Cc4ccc5c(c4)OCO5)C[C@H]2N3)cc1 (some centres undefined) returned CD40 NFkB inh 9[25 µM].
CN1[C@@H]2c3ccc(-c4cccnc4)c(=O)n3C[C@@H]2[C@@H](CO)[C@@H]1C(=O)NC1Cc2ccccc2C1 was read as CD40 NFkB inh 16[25 µM].
O=C(C[C@@H]1CC[C@@H](NC(=O)NC2CCCCC2)[C@@H](CO)O1)NCc1ccc(F)cc1 was read as CD40 NFkB inh -6.
COC(=O)N(C)C[C@@H]1OCc2ccccc2-c2c(n(C)c3ccccc23)C(=O)N([C@@H](C)CO)C[C@H]1C was read as CD40 NFkB inh -12.
Screening COc1ccc(C#Cc2ccc3c(c2)[C@H]2[C@H](CCN2C(=O)c2ccccc2F)[C@H](CO)N3C)cc1 returned CD40 NFkB inh -24[25 µM].
For N#C[C@H]1[C@@H](c2ccc(C#CC3CCCCC3)cc2)[C@@H](CO)N1C(=O)Nc1ccc(F)cc1 the results were CD40 NFkB inh 62*[25 µM].
For COc1ccc(S(=O)(=O)Nc2ccc3c(c2)C(=O)N([C@@H](C)CO)C[C@H](C)[C@@H](CN(C)Cc2ccc(C(F)(F)F)cc2)OCCCC[C@@H](C)O3)cc1 the results were CD40 NFkB inh 76*[25 µM].
O=C(NCC[C@@H]1CC[C@H](NS(=O)(=O)c2cccc(F)c2)[C@H](CO)O1)C1CCCC1 was read as CD40 NFkB inh -1.
Screening Cc1ccc(-c2c(C#N)c(N)nc3c2CCCC3)o1 returned CD40 NFkB inh 5.
C[C@@H]1CN([C@@H](C)CO)C(=O)c2ccccc2-c2ccccc2CO[C@H]1CN(C)C(=O)c1ccncc1 was read as CD40 NFkB inh 2.
For C[C@@H]1CN([C@H](C)CO)C(=O)c2cc(NS(=O)(=O)c3cccs3)ccc2O[C@@H](C)CCCCO[C@@H]1CN(C)Cc1ccc(Cl)c(Cl)c1 the results were CD40 NFkB inh 42[25 µM].
`C[C@@H](NC(=O)[C@@H]1[C@@H](CO)[C@@H]2Cn3c(ccc(-c4ccccc4)c3=O)[C@H]1N2C)c1ccccc1` gave CD40 NFkB inh -1[25 µM].
For CN(C)C(=O)c1cccc(-c2ccc3c(c2)[C@@H]2[C@@H](CCN2C(=O)Cc2ccccn2)[C@H](CO)N3C)c1 the results were CD40 NFkB inh -6[25 µM].
C[C@H]1CN([C@@H](C)CO)C(=O)CCCn2cc(nn2)CO[C@@H]1CN(C)Cc1ccc2cccnc2c1 was read as CD40 NFkB inh -6[25 µM].
`CC(C)N(Cc1ccccc1)C(=O)COC(=O)c1cnc(Cl)c(Cl)c1` gave CD40 NFkB inh 61*.
N#C[C@@H]1[C@H](c2ccc(C#CC3CCCCC3)cc2)[C@@H](CO)N1C(=O)Nc1ccc(F)cc1 was read as CD40 NFkB inh 77*[25 µM].
Screening Cc1ccc(C)c(N(CC(=O)N(C)C)S(C)(=O)=O)c1 returned CD40 NFkB inh 4.
CS(=O)(=O)N1[C@@H](C#N)[C@@H](c2ccc(C#CC3CC3)cc2)[C@@H]1CO was read as CD40 NFkB inh -8.
Screening Cc1cc(C(=O)COC(=O)Cc2ccc(Cl)cc2)c(C)n1C returned CD40 NFkB inh -9.
Screening CCN(CC(=O)Nc1cc(Cl)ccc1C)C(=O)CSCc1c(C)noc1C returned CD40 NFkB inh 1.
For CC(=O)N1[C@@H]2CN(S(=O)(=O)c3ccccc3C)c3ccccc3[C@@H]2[C@@H]1CO the results were CD40 NFkB inh -6[25 µM].
Screening COCCNC(=O)C[C@@H]1CC[C@H]2[C@@H](COC[C@H](O)CN2C(=O)c2cc(Cl)cc(Cl)c2)O1 returned CD40 NFkB inh -18[25 µM].
For O=S(=O)(/C(=C\c1ccc(C(F)(F)F)cc1)c1nc2ccccc2[nH]1)c1ccccc1 the results were CD40 NFkB inh 60*.
Screening Cc1ccc(-c2cc(C(=O)NCc3ccco3)c3ccccc3n2)o1 returned CD40 NFkB inh -10.
Screening O=C(N[C@H]1C=C[C@H](CC(=O)N2CCN(c3ccccc3)CC2)O[C@@H]1CO)c1ccccc1 returned CD40 NFkB inh -2[25 µM].
Cc1cccc(-n2nnnc2SCC(=O)NC2CCCC2)c1 was read as CD40 NFkB inh 5.
`COC(=O)c1c(C(=O)OC)c(C)n(Cc2ccco2)c1C` gave CD40 NFkB inh 11.
`CCOc1ncccc1C(=O)OC(C)C(=O)Nc1ccc(Cl)cn1` (centres undefined) gave CD40 NFkB inh 68*.
Screening O=C(COC(=O)c1cccs1)c1ccc2c(c1)OCCO2 returned CD40 NFkB inh 113*.
`Cc1ccnc(NC(c2cccnc2)c2ccc3cccnc3c2O)c1` (centres undefined) gave CD40 NFkB inh -33.
`C[C@H]1CN([C@@H](C)CO)C(=O)c2c(c3ccccc3n2C)-c2ccccc2CO[C@H]1CN(C)S(=O)(=O)c1ccccc1C#N` gave CD40 NFkB inh 33[25 µM].
For C[C@@H]1CN([C@H](C)CO)C(=O)c2c(c3ccccc3n2C)-c2ccccc2CO[C@@H]1CN(C)Cc1cccc(C(=O)O)c1 the results were CD40 NFkB inh -9.
`Cc1ccc(S(=O)(=O)Nc2ccc3c(c2)C(=O)N(C)[C@@H]2CC[C@H](CC(=O)NCCc4ccncc4)O[C@H]2CO3)cc1` gave CD40 NFkB inh -3[25 µM].
Screening C[C@H]1CN([C@@H](C)CO)C(=O)c2cc(NC(=O)Nc3ccc(C(F)(F)F)cc3)ccc2O[C@H]1CN(C)S(=O)(=O)c1ccc(Cl)cc1 returned CD40 NFkB inh 12.
`c1ccc2c(Nc3nc(-c4ccncc4)nc4ccccc34)cccc2c1` gave CD40 NFkB inh 18.
For N#C[C@@H]1[C@@H](c2ccccc2C2=CCCCC2)[C@@H](CO)N1C(=O)NC1CCCCC1 the results were CD40 NFkB inh 15.
For COCC#Cc1ccc([C@@H]2[C@H](CO)N3CCCCN(S(=O)(=O)c4ccccc4F)C[C@@H]23)cc1 the results were CD40 NFkB inh -17[25 µM].
`C[C@H](CO)N1C[C@H](C)[C@H](CN(C)C(=O)c2ccncc2)OCc2ccccc2-c2ccccc2C1=O` gave CD40 NFkB inh -15.
For C(=NN=C1c2ccccc2-c2ccccc21)c1c[nH]c2ccccc12 the results were CD40 NFkB inh -58.
COc1cc2oc(-c3ccc(O)cc3)cc(=O)c2c(OC)c1O was read as CD40 NFkB inh -18.
Screening CC(C)CCCCCCCCCCCCC(=O)NCC(=O)NC1C(O)C(O)C(Nc2ncnc3nc[nH]c23)OC1C(O)CO (centres undefined) returned CD40 NFkB inh 104*.
Screening O=C(O)CCN1C(=O)/C(=C\c2ccncc2)SC1=S returned CD40 NFkB inh 6.
`C=C1C(=O)OC2C1CCC(C)C1C=CC(=O)C12C` (centres undefined) gave CD40 NFkB inh 25.
N#C[C@H]1[C@H](c2ccc(C#Cc3ccccc3F)cc2)[C@@H](CO)N1C(=O)c1cccnc1 was read as CD40 NFkB inh 70*[25 µM].
`C[C@H](CO)N1C[C@H](C)[C@@H](CN(C)Cc2cccc(F)c2)OCc2ccccc2-c2ccccc2C1=O` gave CD40 NFkB inh 1.
